Data on 40 sequences can be found in the OligoGym collection.
Also: reference of the scale not given here.

The first test concerns the target PDE1C. The test can be described thus: pooled miR-30 sensor sort-seq; sequence = guide strand. The following applies: shRNA.
Take AATTGTTTGACCAAAGACCGTA: the sensor-assay potency score (higher = more potent) is 0.319.
On the same count and under the same terms, with TTTTCTTTGAATCATTTCCGAT the figure was -1.12; with TTTCTTTGAATCATTTCCGATG, -0.853; with TTTGAAGTCACCATTCTGTTGC, 0.443.
TTTTCCTCTGCTTCCTTCTTGG came in with a sensor-assay potency score (higher = more potent) of -0.143.
The sequence ATTCTCTCCACAAATATCCCAG had a sensor-assay potency score (higher = more potent) of -0.723.
Still for that read-out and setting: the figure for TTTTGTGCTTGCTGTATCCCAC is -0.201.
Still for that read-out and setting: with TTTGAGTAAAAATCTCACGTTG the figure was -0.294.
Same read-out and setting: the figure for TTGAGTAAAAATCTCACGTTGT is 0.531.

For a further test, the target named is PDE8B. The test is described as above. The following applies: shRNA.
Take TAAACACATACTCGTTTCCTGA: the sensor-assay potency score (higher = more potent) is -0.83.
Same read-out and setting: the figure for TATATTTATAACCTTTGTGATG is -1.47; for TTGCATTCACAGTCGCTGCCTT it is -0.0743; for TTAGTAAACACATACTCGTTTC it is -0.767.
The same measure, in the same setting: the figure for ATTGATTATATTTATAACCTTT is -0.571; for AATCTCTAGAACTCTGTCCAAG it is -1.58; for TTCATCTTTGGTACCCAGCTGA it is -0.0849.
In turn, ATCGCTCTGACTATCTTCCTTT returned a sensor-assay potency score (higher = more potent) of -0.16.
TACAATAATTTCATGATGCTTA had a sensor-assay potency score (higher = more potent) of -0.231.
Still for that read-out and setting: with TTAAAAACTCACATACTCCAAA the figure was -0.433.
Same read-out and setting: the figure for TCTTAGTAAACACATACTCGTT is -0.91; for TAGCAAGCAATTATGCTGCTAT it is 0.445.

The next test concerns the target PDGFRB. The test is described as above. The conditions noted are these: shRNA.
The sequence TAGTCCACCGACTCGTCCTTGC returned a sensor-assay potency score (higher = more potent) of -0.654.
Still for that read-out and setting: the figure for TTGATCAAAGTTGCTCGGCAGG is -0.679.
Sequence TTGGTCAGTGTGAGCACGCTGG registered a sensor-assay potency score (higher = more potent) of -0.355.
The same measure, in the same setting: the figure for AAAGTCACAGATCTTGACCAGC is -0.788.
Still for that read-out and setting: the figure for TAACAGGAGAGACAGCAACAGC is -1.23; for TTTGATGGCATTGTAGAACTGC it is 0.772.
Consider TTGCTGTAGAGCTCCGCGCTGG, for which the sensor-assay potency score (higher = more potent) is -0.717.
On the same count and under the same terms, with TTGACGGCCACTTTCATCGTGG the figure was -0.193.
Still for that read-out and setting: with TCAGCTCTGACACATACCGGGT the figure was -1.42; with TCTTTTTGTAACCTTCGCCCAA, -0.683.
Take TAGCACTGGAGACTCGTTGATC: the sensor-assay potency score (higher = more potent) was -0.385.

Another test has as its target PDIA5. The description is as above. The conditions noted are these: shRNA.
TTGCACATGCTGCACCAGGGGG returned a sensor-assay potency score (higher = more potent) of -1.31.
TAGAACATGACCAAGGTGTGTT displayed a sensor-assay potency score (higher = more potent) of 0.669.
In turn, TAATTCAACCTTTTTGTCCTTC returned a sensor-assay potency score (higher = more potent) of 0.526.
As to TTCTTCTTCAGGGTCTCCCGGA, the sensor-assay potency score (higher = more potent) was -0.62.
Turning to TAGTCTTTCATGGTCTCCCTCC, the sensor-assay potency score (higher = more potent) is -0.586.
The same measure, in the same setting: the figure for TTTGACACAGTCAACAGCGGCA is -0.283; for TACTGGAACAAGAACCGTCCTT it is 0.0118; for TCATACTGGAACAAGAACCGTC it is 0.647.
